{"source": "PubChem BioAssay (NCI)", "note": "About 83,000 compounds went through this panel and 20% of them were active in at least one assay; those are over-represented in the sample as a whole.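 48-hour exposure, single concentration, 96-well plates; percent growth endpoint where 0 means no net growth. Active: below 10.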 Unmarked numbers belong to inactive results. Active and inactive are the calls of the source.", "data": [{"test_system": "MCF7 breast", "experiment": "NCI-60 one-dose screen, 48 h (100 = growth as untreated, 0 = no growth, -100 = all killed)", "details": "10 µM unless noted", "description": "Growth inhibition of the MCF7 human tumor cell line is measured as a screen for anti-cancer activity. Cells are grown in 96 well plates and exposed to the test compound for 48 hours. Compounds are tested at a single concentration, which is 10^-5 M for most compounds. The reported endpoint is percent growth (GI% or GIPRCNT), where numbers from 0 - 100% represent growth inhibition, and numbers from -100% - 0 represent cell death. For example, a value of 40 represents 60% growth inhibition. A value of 0 means no net growth occurred over the course of the experiment. A value of -40 indicates 40% of cells at the beginning of the experiment died by the end of the experiment. A value of -100 means all cells are dead at the end of the experiment.\nNCI-60 Human Tumor Cell Lines Screen was performed using the standard one-dose NCI protocol, which is described in more detail at https://dtp.cancer.gov/discovery_development/nci-60/default.htm.\nCompounds with GIPRCNT values below 10 were considered active. Activity score was based on GIPRCNT using the following formula: […]\nScore is 0 for GIPRCNT values of 100 or above, 50 for GIPRCNT values of 0, and 100 for GIPRCNT values of -100.", "values": [{"smiles": "CC(C)c1ccc2c(N)c(C(=O)Nc3cccc(C(F)(F)F)c3)sc2n1", "growth": "70.3%"}, {"smiles": "Cc1cccc(-c2nc(Nc3cccc(S(N)(=O)=O)c3)c3ccccc3n2)c1", "growth": "33.3%"}, {"smiles": "CCOC(=O)/C=C/c1cccc2c1C(=O)NC(C)(c1cc3cc(Cl)ccc3oc1=O)N2", "note": "(stereo not given)", "growth": "26.5%"}, {"smiles": "COc1c(F)ccc(C(=O)Nc2ccc3nc(NC(=O)C4CCCN(S(=O)(=O)c5ccc(Br)s5)C4)sc3c2)c1F", "note": "(stereo not given)", "growth": "53.8%"}, {"smiles": "COc1ccc(-c2nc(SC(C)C)nc(NCCc3c[nH]c4ccccc34)c2C#N)cc1", "growth": "7.2% (active)"}, {"smiles": "COc1ccccc1/C=C/C(=O)c1ccc(OC)c(S(N)(=O)=O)c1", "growth": "8.25% (active)"}, {"smiles": "C#CCOc1cc(N(CC)CC)ccc1C(C(=O)NC(C)(C)C)N(C(=O)C1CCc2cc(F)ccc2O1)c1cc(C)cc(C)c1", "note": "(stereo not given)", "growth": "14.9%"}, {"smiles": "C=C1CC[C@@H]2[C@]3(C)COC(c4cn[nH]c4-c4ccccc4)O[C@@H]3CC[C@@]2(C)[C@@H]1C/C=C1/C(=O)OCC1O", "note": "(stereo not given in full)", "growth": "-28.3% (active)"}, {"smiles": "CSc1ccc(C(=O)Nc2ccc3nnn(/C(C#N)=C/c4ccccn4)c3c2)cc1", "growth": "-79% (active)"}, {"smiles": "N#Cc1ccc(C(=O)Nn2c(N)cc3ccccc3c2=O)cc1", "growth": "39.3%"}, {"smiles": "CN(C)CCn1c2ccccc2c2nc3cc(C(F)(F)F)ccc3nc21", "growth": "6.18% (active)"}, {"smiles": "O=C(NNc1ccccc1)n1c(=O)c2ccccc2c(=O)n1-c1ccccc1", "growth": "88.3%"}, {"smiles": "Cc1ccc2c(c1)nc(-c1ccccc1)n2CC(=O)N=Nc1c(O)[nH]c2ccc(Br)cc12", "growth": "-69.7% (active)"}, {"smiles": "COc1cc2nc(SCc3ccccc3)n(-c3ccc(Cl)cc3)c(=O)c2cc1OC", "growth": "14.7%"}, {"smiles": "CCOC(=O)C1=C(N)N(c2ccccc2)C2=C(C(=O)CC(C)(C)C2)C1c1cccc(Cl)c1Cl", "note": "(stereo not given)", "growth": "60%"}, {"smiles": "Cc1ccc(NC(=O)CN2CCN(c3ncnc4c3cnn4-c3ccccc3)CC2)cc1", "growth": "74.2%"}, {"smiles": "CCN(CC)C(=O)N/C(N)=N/c1nc2ccccc2s1", "growth": "37.6%"}, {"smiles": "COc1cc(OC)cc(-c2cc3ccc(N(C)C)cc3c(=O)[nH]2)c1", "growth": "22.5%"}, {"smiles": "O=c1[nH]c2ccccc2cc1CSc1cccc(Nc2nccc(-c3ccc4ccccc4c3)n2)c1", "growth": "85.1%"}, {"smiles": "N/C(=N\\N=C\\c1ccc([N+](=O)[O-])cc1)c1c(N)nc(=S)[nH]c1-c1ccc(Cl)cc1Cl", "growth": "88.2%"}, {"smiles": "CN(C)c1ccnc(CNCCSC2(c3ccc(C(F)(F)F)cc3)c3ccccc3CCc3ccccc32)c1", "growth": "-72% (active)"}, {"smiles": "Cc1cc(=O)oc2cc(OCCCOc3ccc(/C=C/C(=O)Nc4ccccc4N)cc3)ccc12", "growth": "4.44% (active)"}, {"smiles": "COc1cc(C2CC(c3cc(OC)c(OC)c(OC)c3)=NN2C(C)=O)ccc1OCc1ccc(F)cc1", "note": "(stereo not given)", "growth": "34.7%"}, {"smiles": "CN(C)c1nc(NCCNS(=O)(=O)c2ccc(C3=Nc4c(N)nc(N)nc4NC(c4ccc(F)cc4)C3)cc2)nc(Nc2ccc(F)cc2)n1", "note": "(stereo not given)", "growth": "5.29% (active)"}, {"smiles": "CC(=O)Nc1cccc(Nc2nc(N[C@H]3CCCc4ccccc43)c3ccccc3n2)c1", "growth": "95.6%"}, {"smiles": "CC(=O)Nc1ccc(-n2cnc3cc(-c4ccc(O)cc4)ccc32)cc1C(F)(F)F", "growth": "18.4%"}, {"smiles": "Nc1nnc(-c2c[nH]c3ccc(Br)cc23)c(-c2c[nH]c3ncc(Br)cc23)n1", "growth": "12.3%"}, {"smiles": "COc1ccc2nc(Nc3cccc(NC(=O)c4ccc(CN5CCCN(C)CC5)c(C(F)(F)F)c4)c3)ccc2c1", "growth": "-62.8% (active)"}, {"smiles": "CCN(CC)c1ccnc(CNCCSC(c2ccccc2)(c2ccccc2)c2ccc(OC)cc2)c1", "growth": "-50.8% (active)"}, {"smiles": "CN(C)c1nc(NCCNS(=O)(=O)c2ccc(C3=Nc4c(N)nc(N)nc4NC(c4ccccc4)C3)cc2)nc(Nc2ccc(F)cc2)n1", "note": "(stereo not given)", "growth": "17.3%"}, {"smiles": "C#CCOc1cc(N(CC)CC)ccc1C(C(=O)NC(C)(C)C)N(C(=O)C1CCc2cc(F)ccc2O1)c1ccc(Br)cc1", "note": "(stereo not given)", "growth": "52.8%"}, {"smiles": "COc1cc(CNC(=O)/C=C/c2ccc3c(c2)OCO3)ccc1OCc1cn(-c2cccc(C(F)(F)F)c2)nn1", "growth": "12.2%"}, {"smiles": "Cc1sc(C(NC(=O)OCCn2c([N+](=O)[O-])cnc2C)C(F)(F)Cl)nc1-c1ccc(OC(F)(F)F)cc1", "note": "(stereo not given)", "growth": "-85.1% (active)"}, {"smiles": "COc1ccc(C(=O)/C=C/c2ccc(OCc3ccc(F)cc3)c(OC)c2)cc1OC", "growth": "7.56% (active)"}, {"smiles": "C=C1CC[C@@H]2[C@]3(C)COC(c4cn[nH]c4-c4ccc(C)cc4)O[C@@H]3CC[C@@]2(C)[C@@H]1C/C=C1/C(=O)OCC1O", "note": "(stereo not given in full)", "growth": "8.74% (active)"}, {"smiles": "Cn1cc(-c2nnc(N)nc2-c2c[nH]c3ccc(F)cc23)c2cccnc21", "growth": "23.6%"}, {"smiles": "CC1(C)CC[C@]2(C(=O)O)CC[C@]3(C)C(=CCC4[C@@]5(C)C[C@@H](O)[C@@H]6OC(c7ccccc7Br)OC[C@@]6(C)C5CC[C@]43C)C2C1", "note": "(stereo not given in full)", "growth": "7.28% (active)"}, {"smiles": "CN(C)c1ccnc(NCCCSC(c2ccccc2)(c2ccccc2)c2ccccc2)c1", "growth": "-35.8% (active)"}, {"smiles": "CCCCSc1nc(NCCc2c[nH]c3ccccc23)c(C#N)c(-c2ccc(OC)cc2)n1", "growth": "17.7%"}, {"smiles": "N/C(=N\\c1nc2ccccc2s1)NC(=O)NCCCCCCO", "growth": "30%"}]}]}
